# Test results from PubChem BioAssay (NCATS).
# Unmarked numbers belong to inactive results. Records with an inconclusive call do not appear. Entries that show only a call come without a potency. The source made the active and inactive calls. Calls follow the shape of the dose curve; as a rule, active = well fitted curve in the direction sought with a large enough effect; inconclusive = small, poorly fitted or top-dose-only effect, or another doubt; inactive = no such curve, though single readings can be large; an effect the other way counts as inactive or inconclusive.
# How the values were obtained:
# [1] = target: Glutathione peroxidase 1 (Homo sapiens) (UniProt P07203); test: Primary qHTS Assay for Inhibitors of Recombinant Selenoprotein Glutathione Peroxidase 1 (GPX1) (AID 1845191); also: nearly all actives have a fitted effect of over 65% in size
# Chain of Glutathione peroxidase 1 (Homo sapiens) (P07203 whole entry, looked up): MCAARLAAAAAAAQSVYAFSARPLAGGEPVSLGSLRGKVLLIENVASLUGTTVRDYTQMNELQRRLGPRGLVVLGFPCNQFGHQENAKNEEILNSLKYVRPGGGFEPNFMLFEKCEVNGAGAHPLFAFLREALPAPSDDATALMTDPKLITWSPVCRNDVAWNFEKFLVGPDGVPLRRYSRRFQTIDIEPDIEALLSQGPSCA
# Summary of the method: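 GR-coupled readout: NADPH consumption tracked by fluorescence, ex 340/em 450 nm, at t=0 and after 15 min at RT. Final mix 10 nM GPX1, 1 mM GSH, 0.5 mM CHP, 0.5 mM NADPH, 100 nM GR, 0.01% BSA, following 30 min enzyme–compound preincubation.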
# [2] = target: Phospholipid hydroperoxide glutathione peroxidase GPX4 (Homo sapiens) (UniProt P36969); test: Primary qHTS Assay for Inhibitors of Recombinant Selenoprotein Glutathione Peroxidase 4 (GPX4) (AID 1845192); also: nearly all actives have a fitted effect of over 65% in size; as to activity change, negative = inhibition: series mostly up to about 50 µM
# Chain of Phospholipid hydroperoxide glutathione peroxidase GPX4 (Homo sapiens) (P36969 whole entry, looked up): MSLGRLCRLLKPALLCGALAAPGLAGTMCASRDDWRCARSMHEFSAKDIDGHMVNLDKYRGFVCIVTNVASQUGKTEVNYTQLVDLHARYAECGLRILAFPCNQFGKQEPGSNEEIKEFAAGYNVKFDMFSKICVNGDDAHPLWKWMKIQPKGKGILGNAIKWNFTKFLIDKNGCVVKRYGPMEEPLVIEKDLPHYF
# Summary of the method: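 Steps: GPX4 plus compound, 30 min RT; add GR/GSH/NADPH master mix; start with cumene hydroperoxide; read 340/450 nm fluorescence at 0 and 15 min. Finals were 200 nM GPX4, 1 mM GSH, 0.5 mM CHP, 0.5 mM NADPH, 100 nM GR.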
# [3] = target: Luciferin 4-monooxygenase (Photinus pyralis) (UniProt P08659); test: Primary firefly luciferase (FLuc) qHTS assay for identification of artifact compounds. (AID 1845220); also: nearly all actives have a fitted effect of over 60% in size; as to activity change, negative = inhibition: series mostly up to about 54 µM
# Summary of the method: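 D-luciferin and ATP (10 uM each, final) in Tris acetate buffer pH 7.6 were incubated with compounds for 15 min at room temperature. The reaction was started with 10 nM Photinus pyralis luciferase and luminescence read after 5 min. Percent inhibition was fitted to a 4-parameter Hill equation.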
# [4] = Primary fluorescence-based thiol-reactive (MSTI) qHTS assay for identification of artifact compounds. (AID 1845221); also: nearly all actives have a fitted effect of over 65% in size; also: potency is read from the fitted curve at half-maximal effect;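 as to activity change, negative = thiol reactive: series mostly up to about 54 µM; thiol-reactive compounds lower the probe fluorescence signal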
# Summary of the method: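 Thiol-reactive compounds detected by quenching of 4 uM MSTI fluorescence (525/598 nm) after 1 h room-temperature dark incubation in PBS pH 7.4, 2% DMSO. qHTS titration; percent inhibition Hill-fitted against Acetyl-MSTI/MSTI controls.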
SMILES,Potency [1],Potency [2],Potency [3],Potency [4],"activity change, negative = inhibition [3]","activity change, negative = thiol reactive [4]"
C/C=C(\C)C(=O)OC1C(C)C2(O)C3C=C(C)C(=O)C3CC(CO)=CC2C2C(C)(C)C12OC(C)=O (stereo not given),inactive,inactive,inactive,inactive,–,–
CC(=O)O[C@@H](C[C@@H]1C=C(C)C(=O)O1)[C@H](C)[C@H]1CCC2[C@@]3(C)CC[C@H](O[C@@H]4O[C@H](CO)[C@@H](O)[C@H](O)[C@H]4O[C@@H]4O[C@@H](C)[C@H](O)[C@@H](O)[C@H]4O)C(C)(C)C3CC[C@@]2(C)[C@@]12COC(=O)C2 (stereo not given in full),inactive,inactive,–,–,-7.53% [at 11.6 µM],32.4% [at 11.5 µM]
Cc1occc(=O)c1O[C@@H]1O[C@H](COC(=O)CC(C)(O)CC(=O)O)[C@@H](O)[C@H](O)[C@H]1O (stereo not given in full),inactive,inactive,inactive,inactive,–,–
NC(=O)NCCCC(NC(=O)Cc1ccccc1)C(=O)O (stereo not given),inactive,inactive,inactive,inactive,–,–
O=C(OC[C@H]1O[C@@H](Oc2ccccc2CO)[C@H](O)[C@@H](O)[C@@H]1O)c1ccccc1,inactive,inactive,inactive,10.4 µM (active),–,–
C[C@H](O)C(O)(C(=O)OCc1ccccc1NC(=O)CCC(N)C(=O)O)[C@H](C)O (stereo not given in full),inactive,inactive,inactive,inactive,–,–
O=C(OCc1ccccc1O[C@@H]1O[C@H](CO)[C@@H](O)[C@H](O)[C@H]1O)C1(O)C=CCCC1O (stereo not given in full),inactive,inactive,inactive,5.82 µM (active),–,–
COC(=O)C1=COC(O[C@@H]2O[C@H](CO)[C@@H](O)[C@H](O)[C@H]2O)[C@@H]2[C@@](C)(O)[C@@H](OC(=O)/C=C/c3ccccc3)C[C@]12O (stereo not given in full),inactive,inactive,inactive,13 µM (active),–,–
Cc1cc(CO)c(O)c(C(=O)CC2CC(=O)NC(=O)C2)c1,inactive,inactive,inactive,inactive,–,–
CC1C2=CC(=O)OC2(O)CC2C1CCC1C(C)(C)CCC(O)C21C (stereo not given),inactive,inactive,inactive,inactive,–,–
Cc1ccc(C)c(S(=O)(=O)n2cnc3ccccc32)c1,inactive,inactive,inactive,inactive,–,–
C=C1[C@H](OC(C)=O)[C@H]2[C@@H](OC(C)=O)C(C)C[C@]2(OC(C)=O)C(=O)[C@H](C)/C=C/C(C)(C)C(=O)[C@H](OC(=O)C(C)C)[C@H]1OC(C)=O (stereo not given in full),inactive,inactive,inactive,inactive,–,–
NC(=O)C(O[C@@H]1O[C@H](CO[C@@H]2O[C@H](CO)[C@@H](O)[C@H](O)[C@H]2O)[C@@H](O)[C@H](O)[C@H]1O)c1ccccc1 (stereo not given in full),inactive,inactive,inactive,inactive,–,–
Cc1nnc(-c2ccc3occ(-c4ccc(S(C)=O)cc4)c3c2)o1 (stereo not given),inactive,inactive,inactive,inactive,–,–
CC1=C2C[C@@]3(C)C(CCC[C@@H]3C)C(O)C2(O)OC1=O (stereo not given in full),inactive,inactive,inactive,inactive,–,–
COc1ccc(C2(O)c3c(ccc4c3OC(C)(CCC=C(C)C)C=C4)NC(=O)C2OC)cc1 (stereo not given),inactive,inactive,inactive,inactive,–,–
CC1(C)CC[C@]2(C(=O)OC3OC(CO)C(O)C(O)C3O)CC[C@]3(C)C(=CCC4[C@@]5(C)C[C@@H](O)[C@H](OC6OC(C(=O)O)C(O)C(O)C6O)C(C)(C)C5CC[C@]43C)[C@@H]2C1 (stereo not given in full),inactive,inactive,–,–,-3.02% [at 11.6 µM],309% [at 11.5 µM]
CC1=CCC[C@@H]2[C@](CCc3ccoc3)(C(=O)O)[C@H](C)CC[C@@]12C,inactive,inactive,inactive,inactive,–,–
CC(=O)OC1C(CO)OC(O[C@H]2[C@H](OC(=O)[C@]34CCC(C)(C)C[C@H]3C3=CCC5[C@@]6(C)CC[C@H](O[C@@H]7O[C@H](C(=O)O)[C@@H](O)[C@H](O[C@@H]8OC[C@@H](O)[C@H](O)[C@H]8O)[C@H]7O[C@@H]7O[C@H](CO)[C@H](O)[C@H](O)[C@H]7O)[C@@](C)(C=O)C6CC[C@@]5(C)[C@]3(C)C[C@H]4O)O[C@H](C)[C@H](OC3OC(C)C(OC4OCC(O)C(O)C4O)C(O)C3O)[C@@H]2O)C(O)C1O (stereo not given in full),inactive,inactive,–,–,2.42% [at 11.6 µM],290% [at 11.5 µM]
Cc1cc(Cn2cnc3c2CC(C(=O)O)N(C(=O)C(c2ccccc2)c2ccccc2)C3)ccc1N(C)C (stereo not given),inactive,inactive,inactive,inactive,–,–
